The values that follow come from PubChem BioAssay AID493034 (The Scripps Research Institute Molecular Screening Center, 2011).

The campaign covered roughly 2,400 compounds. About 2,200 (92%) were called active.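 Rule for the calls: active = mean inhibition over triplicate runs exceeds the cutoff derived for the earlier primary screen (cut at about 25% in these data); inactive = the rest.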 The set was probably picked from earlier hits. The list shows a part of the results.

Sequence of Platelet-activating factor acetylhydrolase IB subunit alpha2 (Homo sapiens) (P68402 whole entry, looked up): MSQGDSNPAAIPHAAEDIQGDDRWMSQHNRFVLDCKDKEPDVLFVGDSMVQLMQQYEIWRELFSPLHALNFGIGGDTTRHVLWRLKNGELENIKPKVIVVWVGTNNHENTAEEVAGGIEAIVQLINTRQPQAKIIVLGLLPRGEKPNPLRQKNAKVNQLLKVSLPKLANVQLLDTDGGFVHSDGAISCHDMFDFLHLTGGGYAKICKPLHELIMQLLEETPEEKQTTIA

The assay addresses Platelet-activating factor acetylhydrolase IB subunit alpha2 (Homo sapiens) (UniProt P68402). Put plainly: PAFAH1B2 inhibitors, confirmation, biochemical, fluorescence polarization, FP-rhodamine probe, triplicate (AID 493034).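 Note: 0% = enzyme with DMSO and 100% = wells lacking PAFAH1B2 protein; inhibitors lower polarization by leaving the probe unbound.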 The note with it: recombinant PAFAH1B2, FP-rhodamine probe fluorescence polarization; at 3.39 µM; stronger effect = higher value. (In general: Polarisation of emitted light reports the rotation of a fluorescent probe.)
In the case of `C[C@H](CO)N1C[C@H](C)[C@@H](CN(C)C(=O)Nc2ccccc2)Oc2c(NC(=O)Nc3ccc(C(F)(F)F)cc3)cccc2C1=O`, the inhibition – broadly, the percentage by which the read-out fell short of the control – was 23.4% (inactive).

In the case of `Cc1ccccc1S(=O)(=O)N1[C@@H](c2ccc(Br)cc2)C(C(=O)O)=CC[C@H]1c1ccc(Cl)cc1`, the inhibition was 83.2% (active). The figure for `O=C1NCCOC(=O)[C@H](Cc2ccc(F)cc2)C/C=C\C[C@H]1CC(=O)N(CCO)Cc1ccccc1` is 14.8% (inactive); for `O=C(O)c1cc(NC(=S)NC(=O)C(c2ccccc2)c2ccccc2)ccc1Cl` it is 20.9% (inactive); for `CC(Sc1ccc(S(=O)(=O)N2CCN(C)CC2)cn1)C(=O)NC1(C#N)CCCCC1` (stereo unspecified) it is 22.4% (inactive). The figure for `CC(/C=C1\SC(=S)N(NS(=O)(=O)c2ccccc2)C1=O)=C\c1ccccc1` is 39.6% (active). The result for `Cc1ccc(S(=O)(=O)CCC(=O)NCCN2C(=O)S/C(=C/c3ccc(F)cc3)C2=O)cc1` reads 21.1% (inactive). Turning to `O=C1N[C@@H](Cc2c[nH]c3ccccc23)COC(=O)[C@@H](Cc2ccc(F)cc2)CC/C=C/C[C@@H]1CC(=O)N(CCO)Cc1ccccc1`, the inhibition was 21.5% (inactive). The figure for `C=C1C(=O)[C@@]23[C@H](O)C[C@@H]4C(C)(C)CC[C@H](O)[C@@]4(C)[C@@H]2CC[C@@H]1[C@H]3O` is 84.8% (active); for `C=C[C@]1(C)C=C2CC[C@H]3[C@@](C)(CCC[C@@]3(C)C(=O)O)[C@@H]2CC1` it is 30.9% (active).

On to `COc1cc(/C=N/N(C)S(=O)(=O)c2ccc(C)cc2)cc([N+](=O)[O-])c1O`, for which the inhibition is 30.5% (active). Regarding `C[C@@H]1COC(=O)[C@H](Cc2ccc(F)cc2)C/C=C\C[C@@H](CC(=O)NCCO)C(=O)N1`, the inhibition was 22.3% (inactive). The figure for `O=C(O)CCc1ccc(-c2ccc(Br)cc2)n1-c1ccc(O)cc1` is 31.6% (active); for `O=C(O)c1[nH]c2ccccc2c1C(c1c(F)cccc1Cl)c1c(C(=O)O)[nH]c2ccccc12` it is 33.3% (active). Take `Cn1c(=S)[nH]c2sc3c(c2c1=O)CCC(C(C)(C)C)C3` (stereo unspecified): the inhibition was 41.1% (active).

Take `CCC(Sc1nc(-c2cccc(OC)c2)c(C#N)c(=O)[nH]1)C(=O)Nc1nnc(C(C)C)s1` (stereo unspecified): the inhibition is 34.6% (active). In the case of `COc1ccc(N2CCN(C(=O)CCNC(=O)c3ccc(C(C)(C)C)cc3)CC2)cc1`, the inhibition is 62.3% (active). The result for `O=C(/C=C/c1ccc(O)c(O)c1)OCCc1ccccc1` reads 19.7% (inactive). Consider `Cc1ccc(S(=O)(=O)Nc2ccc(Cl)cc2C(=O)c2ccc(F)cc2)cc1`, for which the inhibition is 27.2% (active). The figure for `CC(C)(C)C1CCC2(CC1)C(C#N)=C(SCC(=O)Nc1ccccc1)NC(=O)C2C#N` (stereo unspecified) is 55% (active); for `O=c1[nH]c2ccc(S(=O)(=O)Nc3ccc(Cl)cc3)cc2o1` it is 41.7% (active).
